This note sets out measurements from PubChem BioAssay (NCATS).

A number with no mark means an inactive call. Inconclusive results are not listed. The source made the active and inactive calls. Unless noted, calls follow the shape of the dose curve; as a rule, active = well fitted curve in the direction sought with a large enough effect; inconclusive = small, poorly fitted or top-dose-only effect, or another doubt; inactive = no such curve, though single readings can be large; an effect the other way counts as inactive or inconclusive.

Assay [1] in a line: qHTS assay for small molecule disruptors of the mitochondrial membrane potential - 1 hr assay (AID 651754; calls by dose curve; also: % is scaled to controls: 0 for no effect and ±100 for the full control effect; nearly all actives have a fitted effect of over 35% in size). A digest of the protocol: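 In this qHTS format, a 1 hr compound treatment of HepG2 cells precedes Mito-MPS staining, and membrane potential is judged from aggregate (red) against monomer (green) fluorescence intensity.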
The nature of assay [2]: qHTS assay for small molecule disruptors of the mitochondrial membrane potential - 5 hr assay (AID 651755; calls by dose curve; also: % is scaled to controls: 0 for no effect and ±100 for the full control effect; nearly all actives have a fitted effect of over 40% in size). An outline of the steps: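 Seed HepG2 overnight, add compound, incubate 5 hr at 37C and 5% CO2, stain 30 min with Mito-MPS, then measure monomer (490/535 nm) and aggregate (540/590 nm) fluorescence.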
The target in assay [3] is Tumor necrosis factor (Homo sapiens) (UniProt P01375). Kind of assay: qHTS assay to identify small molecules that stimulate Tumor Necrosis Factor-alpha (TNF-alpha) secretion (AID 651757; active = well fitted curve in the direction sought with a large enough effect in the signal ratio; the % refers to the signal ratio; also: potency is read from the fitted curve at half-maximal effect). A digest of the protocol: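 Using 3000 THP-1 cells per well, compounds and controls were applied for 17 hrs at 37 C. Detection followed with two labeled anti-TNF-alpha antibodies (cryptate donor, XL665 acceptor) for 3 hr at room temperature, measured by TR-FRET.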
Chain of Tumor necrosis factor (Homo sapiens) (P01375 whole entry, looked up): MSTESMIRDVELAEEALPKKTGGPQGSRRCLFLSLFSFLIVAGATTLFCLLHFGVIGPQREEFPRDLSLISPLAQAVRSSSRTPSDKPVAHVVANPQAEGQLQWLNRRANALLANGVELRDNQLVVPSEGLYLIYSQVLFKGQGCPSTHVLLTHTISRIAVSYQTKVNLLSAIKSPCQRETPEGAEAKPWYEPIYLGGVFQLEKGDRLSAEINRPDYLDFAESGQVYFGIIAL

Assay [4] in a line: qHTS assay for environmental chemicals that activate the Aryl hydrocarbon Receptor (AhR) signaling pathway (AID 651777). Also: nearly all actives have a fitted effect of over 15% in size. Also: potency is read from the fitted curve at half-maximal effect. As to activation: % of control where 0% means no effect. The conditions noted are these: 1A2-DRE human hepatoma cells, luciferase, 24 h; activation: active compounds read high. An outline of the steps:
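Following a 24 hr incubation with test chemicals at 37 C and 5% CO2, 1A2-DRE human hepatoma cells received One-Glo reagent; after 30 min at room temperature, luciferase output reflected CYP1A2 induction via AhR.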

Assay [5] deals with Peroxisome proliferator-activated receptor alpha (Homo sapiens) (UniProt Q07869). Kind of assay: qHTS assay for small molecule agonists of the peroxisome proliferator-activated receptor alpha (PPARalpha) signaling pathway (AID 651778). Also: % of control where 0% means no effect. The following applies: PathHunter PPARalpha complementation, chemiluminescence, 6 h; active compounds read high. An outline of the steps: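 Cells plated at 2,000/well and held overnight at 37 C, 5% CO2, then compound added by pin tool for 6 hr; after PathHunter detection reagent and 60 min at room temperature, chemiluminescence from enzyme complementation was read.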
Chain of Peroxisome proliferator-activated receptor alpha (Homo sapiens) (Q07869 whole entry, looked up): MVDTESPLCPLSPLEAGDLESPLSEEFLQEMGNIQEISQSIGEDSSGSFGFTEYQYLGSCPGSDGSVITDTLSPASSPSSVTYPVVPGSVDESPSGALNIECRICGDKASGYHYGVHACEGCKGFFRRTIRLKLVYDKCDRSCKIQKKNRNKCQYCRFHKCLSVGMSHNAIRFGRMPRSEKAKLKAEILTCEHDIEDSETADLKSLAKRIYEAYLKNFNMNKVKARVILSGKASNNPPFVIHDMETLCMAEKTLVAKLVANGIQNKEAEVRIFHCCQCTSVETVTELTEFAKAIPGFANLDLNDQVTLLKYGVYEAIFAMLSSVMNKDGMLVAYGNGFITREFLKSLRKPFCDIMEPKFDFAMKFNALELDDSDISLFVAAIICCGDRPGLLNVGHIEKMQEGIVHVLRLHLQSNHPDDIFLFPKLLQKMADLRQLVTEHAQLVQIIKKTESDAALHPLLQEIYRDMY

Assay [6] addresses Nuclear receptor ROR-gamma (Homo sapiens) (UniProt P51449). Kind of assay: qHTS assay for small molecule antagonists of the retinoid-related orphan receptor gamma (ROR-gamma) signaling pathway (AID 651802). Also: nearly all actives have a fitted effect of over 60% in size. Also: potency is read from the fitted curve at half-maximal effect. An outline of the steps: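 Doxycycline-induced reporter activity in engineered CHO cells (TET-inducible ROR, RORE-LUC) was measured by luminescence after 16hr compound exposure at 37C.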

A short description of assay [7]: qHTS assay for small molecule agonists of the antioxidant response element (ARE) signaling pathway measured by Nrf2-dependant transcriptional activity (AID 720636; active = well fitted curve in the direction sought with a large enough effect in the repeat runs; an effect the other way counts as inactive or inconclusive;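 also: HepG2 cells with an ARE-driven luciferase reporter; % of control where 0% means no effect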). A digest of the protocol:
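ONE-Glo luminescence, read 30 min after reagent addition at room temperature, reflected ARE reporter activity in HepG2 cells that had been incubated with compound for 16 hr at 37 C in 1% dialyzed FBS.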

Assay [8] in a line: qHTS assay for cell viability of HEK293 cells (AID 743288). Also: % is scaled to controls: 0 for no effect and ±100 for the full control effect; nearly all actives have a fitted effect of over 50% in size. The conditions noted are these: ATP luminescence (CellTiter-Glo), 18 h, active compounds read low. An outline of the steps: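 Steps: plate 2,000 parental HEK293 cells per well; incubate ≥5 h, 37 C; add compounds in DMSO; incubate 18 h, 37 C; add CellTiter-Glo; wait 30 min at room temperature; read luminescence.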
Assay [9] is described as follows: qHTS assay for cell viability of the p53RE-bla HCT-116 cell line (AID 743292). Also: % is scaled to controls: 0 for no effect and ±100 for the full control effect; nearly all actives have a fitted effect of over 55% in size. A digest of the protocol:
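After plating at 4,000 cells per well and a 5 h rest at 37 C, HCT-116 cells carrying p53RE-bla received test chemicals in DMSO. Sixteen hours later at 37 C, CellTiter-Glo was added and luminescence recorded following 30 min at room temperature.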

Assay [10] can be described thus: qHTS assay for small molecule activators of the human pregnane X receptor (PXR) signaling pathway (AID 720659; call rule not given here; also: 0% is about no effect).
Assay [11] is described as follows: qHTS assay for small molecule agonists of the antioxidant response element (ARE) signaling pathway measured by Nrf2-dependant transcriptional activity - cell viability counter screen (AID 720653; active = well fitted curve in the direction sought with a large enough effect in the repeat runs; an effect the other way counts as inactive or inconclusive; also: % is scaled to controls: 0 for no effect and ±100 for the full control effect). The conditions noted are these: ARE-bla HepG2 viability, CellTiter-Glo ATP luminescence, 16 h; active compounds read low. An outline of the steps:
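ARE-bla HepG2 cells (2,000/well) rested 5 hrs at 37C/5% CO2, then exposed to compounds in DMSO for 16 hrs. Viability was read in the same wells as intracellular ATP by luminescence, 30 min at room temperature after reagent addition.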

The target of assay [12] is Nuclear receptor subfamily 1 group I member 2 (Rattus norvegicus) (UniProt Q9R1A7). Nature of the assay: qHTS assay for small molecule activators of the rat pregnane X receptor (rPXR) signaling pathway (AID 651751; call rule not given here; also: 0% is about no effect). The conditions noted are these: rPXR reporter cells, luciferase (One-Glo), 24 h.
Chain of Nuclear receptor subfamily 1 group I member 2 (Rattus norvegicus) (Q9R1A7 whole entry, looked up): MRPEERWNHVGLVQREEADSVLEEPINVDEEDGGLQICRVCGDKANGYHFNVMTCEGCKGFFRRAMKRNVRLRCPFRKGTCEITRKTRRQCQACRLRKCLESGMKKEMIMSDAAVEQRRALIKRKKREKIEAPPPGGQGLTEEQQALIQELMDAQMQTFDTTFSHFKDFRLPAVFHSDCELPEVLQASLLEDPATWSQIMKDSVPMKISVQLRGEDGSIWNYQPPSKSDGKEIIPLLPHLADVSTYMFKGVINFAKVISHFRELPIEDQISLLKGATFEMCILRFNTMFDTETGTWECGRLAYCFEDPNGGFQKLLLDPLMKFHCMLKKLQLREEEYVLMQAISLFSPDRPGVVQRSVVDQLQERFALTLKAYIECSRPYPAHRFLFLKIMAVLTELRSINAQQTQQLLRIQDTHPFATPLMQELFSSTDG
The nature of assay [13]: qHTS assay for small molecule antagonists of the retinoid-related orphan receptor gamma (ROR-gamma) signaling pathway - cell viability counter screen (AID 720652; active = well fitted curve in the direction sought with a large enough effect in the repeat runs; an effect the other way counts as inactive or inconclusive;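 also: series mostly up to about 92 µM; compound exposure lasted 16 hr before ATP read; % is scaled to controls: 0 for no effect and ±100 for the full control effect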). A digest of the protocol:
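ATP-based viability readout in the ROR-gamma reporter CHO cells after 16 hr compound exposure under doxycycline induction.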

Assay [14] in a line: qHTS assay to identify small molecules that stimulate interleukin-8 (IL-8) secretion (AID 651758; active = well fitted activation curve with a large enough effect in the signal ratio; the % refers to the signal ratio; also: 0% is about no effect). A digest of the protocol: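 Quantitative HTS in THP-1 monocytic cells at 2000 cells per well, with 16 hrs compound incubation at 37 C. IL-8 in the medium was then quantified by HTRF immunoassay, read after 1-3 hrs at room temperature.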

Chain of Nuclear receptor ROR-gamma (Homo sapiens) (P51449 whole entry, looked up): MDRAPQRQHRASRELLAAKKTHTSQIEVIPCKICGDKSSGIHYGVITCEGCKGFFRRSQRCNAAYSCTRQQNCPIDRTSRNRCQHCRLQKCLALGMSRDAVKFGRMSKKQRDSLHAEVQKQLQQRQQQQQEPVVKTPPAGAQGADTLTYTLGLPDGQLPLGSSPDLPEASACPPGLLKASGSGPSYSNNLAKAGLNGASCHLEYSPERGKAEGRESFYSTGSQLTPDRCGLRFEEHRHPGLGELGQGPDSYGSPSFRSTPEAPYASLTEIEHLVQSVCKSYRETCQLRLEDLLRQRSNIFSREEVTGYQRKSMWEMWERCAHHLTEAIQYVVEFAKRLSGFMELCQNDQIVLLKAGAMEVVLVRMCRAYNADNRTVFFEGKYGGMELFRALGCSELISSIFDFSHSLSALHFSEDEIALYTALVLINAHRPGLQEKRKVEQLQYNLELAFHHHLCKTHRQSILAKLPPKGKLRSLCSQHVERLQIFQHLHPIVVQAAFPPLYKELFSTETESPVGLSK

With `C[C@@H]1CC2(OC3C[C@@]4(C)C5=CC[C@H]6C(C)(C)C(O[C@@H]7OC[C@@H](O)[C@H](O)[C@H]7O)CC[C@@]67C[C@@]57CC[C@]4(C)C31)OC(O)C1(C)OC21` (some centres not stated), the Potency entry in assay [1], in assay [2], in assay [3] and in assay [9] was “inactive” in each case. For the same compound, the activation in assay [4] was -0.875%. Besides, the max response in [5] was 8.86%; in [8] it was -9.95%. In assay [6], the Potency is 21.1 µM (active). Further, the result in assay [7] and in [10] was inactive.
For the compound `Cc1ccc([N+](=O)[O-])c(N)c1`, the activation in assay [4] is 0.147%. The Potency result in assay [6] and in assay [9] was “inactive” throughout. Further, the call in assay [7] and in assay [10] was inactive. For the same compound, the max response in [11] was 6.11%; in assay [8], -6.54%; in [12], -3.2%.
In the case of `CC(=C/C=C/C(C)=C/C=C/C=C(C)/C=C/C=C(C)/C=C/C(=O)O)/C=C/C(=O)O`, the Potency entry in [3], in [6] and in assay [9] was “inactive” each time. The activation in assay [4] is 2.66%. Also, the max response in [5] was 2.34%; in assay [11], -9.67%; in [8] it was -2.36%; in assay [12], 9.17%. The compound was called inactive in assay [7] and in assay [10].
For the compound `Cc1ccc2nc(-c3ccc(N)cc3)sc2c1S(=O)(=O)O`, the Potency is 8.41 µM (active) in [3] and 39.8 µM (active) in assay [4]. For the same compound, the max response is 2.42% in [5], -24.5% in assay [11] and -7.88% in assay [8]. The Potency entry in assay [13] and in assay [9] was “inactive” each time.
On to `O=[N+]([O-])c1cccc(Cl)c1`, for which the Potency entry in assay [3], in assay [6], in assay [13] and in assay [9] was “inactive” in each case. Besides, the activation in [4] was 0.317%. For the same compound, the max response in assay [5] is -3.34%; in assay [11] it was -6.97%; in assay [8] it was -0.245%; in [12], 0.107%. Also, the call in [7] and in assay [10] was inactive.
For the compound `COC(=O)CCCC(=O)OC`, the Potency entry in assay [3], in assay [6], in assay [13] and in [9] was “inactive” in each case. The max response in assay [5] was -1.53%; in [11] it was 4.37%; in assay [8], -4.02%; in assay [12] it was 1.21%. Further, the result in assay [7] and in assay [10] was inactive.
Regarding `Cc1c(N)cccc1N`, the activation in assay [4] is 6.39%. The max response in assay [5] is 0.845%; in assay [11], 1.04%; in assay [8] it was 6.3%; in assay [12], 3.73%. The compound was called inactive in assay [7] and in [10]. For the same compound, the Potency entry in [9] was “inactive”.
For the compound `Cc1ccc(S(=O)(=O)NC2CCCCC2)cc1`, the Potency entry in assay [1], in assay [2], in [3], in assay [14] and in [9] was “inactive” in each case. The activation in [4] was -0.456%. Also, the results for the max response in [5], in assay [11] and in assay [8] were -1.4%, 1.13% and -5.72%, respectively. Also, the compound was called inactive in [7].
Take `Clc1cc(Cl)cc(Cl)c1`: the Potency entry in assay [1], in [3], in assay [14], in [13] and in assay [9] was “inactive” throughout. In addition, the activation in [4] was 2.15%. The max response is 0.786% in [5], -5.36% in [11] and -3.91% in assay [8]. Further, the call in assay [7] and in [10] was inactive.
Take `CCC(=O)/C=C/C1C(C)=CCCC1(C)C` (configuration not stated): the Potency result in assay [1], in assay [2], in [3], in assay [14], in assay [6] and in assay [13] was “inactive” in each case. Moreover, in [9], the Potency entry is “inactive”. For the same compound, in assay [4], the activation was -0.103%. Besides, the max response was 0.561% in [5], 0.358% in [11] and 0.395% in [8]. The result in assay [7] was inactive.
For the compound `Cc1cscn1`, the Potency entry in [3], in [13] and in [9] was “inactive” throughout. For the same compound, the activation in assay [4] is 1.08%. The max response was -1.32% in [5], 0.707% in [11], -3.62% in assay [8] and 0.103% in assay [12]. Also, the result in assay [7] and in [10] was inactive.
